In PubChem BioAssay (EPA / NIEHS):
Values joined by “and” are separate entries in the source; they are usually repeats but may differ in a detail not shown here. Equal values may be shown once. Records with an inconclusive call do not appear. Some compounds were tested as several samples or in several runs, with calls that do not always agree. Active and inactive are the calls of the source. Rule for the calls, unless noted: active = hit-call score of the fitted dose curve at least 0.9, where 1 is the maximum; inactive = score below 0.9.

Key:
[1] = ATG_PBREM_CIS: Attagene CIS-FACTORIAL HepG2 Assay for human Phenobarbital-responsive Enhancer Module (PBREM) (AID 2282955); conditions: HepG2 PBREM cis-reporter, Attagene multiplexed transcription; actives raise or lower the signal
Summary of the method: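 HepG2, transient MRTU transfection, 24 h dosing; RNA → oligo(dT) RT → PCR → 6-FAM extension → HpaI → CE. Bidirectional fit vs DMSO.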

[2] = target: Paired box protein Pax-6 (Homo sapiens) (UniProt P26367); experiment: ATG_Pax6_CIS: Attagene CIS-FACTORIAL HepG2 Assay for human Paired Box 6 (PAX6) (AID 2282956); conditions: HepG2 CIS-FACTORIAL PAX6 reporter transcription, RNA readout; actives raise or lower the signal
Summary of the method: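 Read-out is reporter transcript level, measured by RT-PCR with fluorescent primer extension and capillary electrophoresis after 24 h dosing of transfected HepG2 cells. Activity in either direction fitted relative to DMSO control.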

[3] = ATG_PPRE_CIS: Attagene CIS-FACTORIAL HepG2 Assay for human Peroxisome Proliferator-activated Response Element (PPRE) (AID 2282958); conditions: HepG2 PPRE cis-element reporter, Attagene transcription factor profiling; actives raise or lower the signal
Summary of the method: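 Transcript-level reporter induction in transfected HepG2 cells after 24 h chemical exposure, quantified by fluorescence from RT-PCR products separated by capillary electrophoresis.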

[4] = ATG_Sox_CIS: Attagene CIS-FACTORIAL HepG2 Assay for human SRY-box transcription factor (SOX) (AID 2282960); conditions: HepG2 Attagene cis-factorial SOX reporter, mRNA; actives raise or lower the signal
Summary of the method: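 Cells were transfected with reporter constructs under cis-regulatory promoters, then exposed to chemicals for 24 h. Reporter transcripts were quantified by fluorescence after RT-PCR and capillary electrophoresis; activity was fitted in both directions against DMSO.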

[5] = target: Transcription factor Sp1 (Homo sapiens) (UniProt P08047); experiment: ATG_Sp1_CIS: Attagene CIS-FACTORIAL HepG2 Assay for human Specificity Protein 1 (Sp1) (AID 2282961); conditions: HepG2 Sp1 cis-reporter transcription, actives raise or lower the signal
Summary of the method: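 Measures mRNA induction of an Sp1-linked reporter in HepG2 cells 24 h post-dosing. Multiplexed reporters read by RT-PCR and capillary electrophoresis; DMSO serves as negative control and baseline.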

[6] = ATG_SREBP_CIS: Attagene CIS-FACTORIAL HepG2 Assay for human Sterol Regulatory Element Binding (SREBP) (AID 2282962); conditions: HepG2 Attagene cis-factorial SREBP reporter, mRNA; actives raise or lower the signal
Summary of the method: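 Endogenous SREBP activity read as cis-element-driven reporter transcript in transiently transfected HepG2, 24 h post-dosing; quantified via RT-PCR plus capillary electrophoresis of fluorescent fragments. Gain or loss of signal fitted relative to DMSO baseline.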

[7] = target: Signal transducer and activator of transcription 3 (Homo sapiens) (UniProt P40763); experiment: ATG_STAT3_CIS: Attagene CIS-FACTORIAL HepG2 Assay for human Signal Transducer and Activator of Transcription 3 (STAT3) (AID 2282963); conditions: HepG2, Attagene cis-factorial STAT3 reporter transcription; actives raise or lower the signal
Summary of the method: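 Fluorescence intensity of 6-FAM-labelled reporter fragments, separated by capillary electrophoresis after RT-PCR, gave the signal. Cells were HepG2 transfected with cis-element reporter units and treated 24 h; fitting was bidirectional relative to DMSO.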

[8] = ATG_TA_CIS: Attagene CIS-FACTORIAL HepG2 Assay for human TA Basal Promoter (AID 2282964); conditions: HepG2 Attagene CIS-factorial TA basal promoter reporter; actives raise or lower the signal
Summary of the method: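 Fluorescence from labelled RT-PCR reporter fragments, separated by capillary electrophoresis, gives the signal. Cells: HepG2 transiently carrying multiple reporter units, 24 h chemical dosing. Gain or loss relative to DMSO.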

[9] = ATG_TCF_b_cat_CIS: Attagene CIS-FACTORIAL HepG2 Assay for human T-Cell-Factor with beta-catenin (TCF/b-cat) (AID 2282965); conditions: HepG2 TCF/beta-catenin cis-reporter transcription, actives raise or lower the signal
Summary of the method: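 HepG2 cells transiently transfected with cis-promoter-driven multiplexed reporter units; reporter mRNA measured 24 h after dosing by RT-PCR, FAM labelling, HpaI digestion and capillary electrophoresis. Bidirectional fitting relative to DMSO baseline.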

[10] = ATG_TAL_CIS: Attagene CIS-FACTORIAL HepG2 Assay for human TAL Basal Promoter (AID 2282966); conditions: HepG2 Attagene cis-factorial TAL promoter reporter; actives raise or lower the signal;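 note: background control endpoint measuring basal TAL promoter reporter mRNA not a specific factor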
Summary of the method: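 Background-control endpoint: basal TAL promoter reporter transcripts in transiently transfected HepG2, measured 24 h after dosing. Read-out by RT-PCR with fluorescent primer extension and capillary electrophoresis; gain or loss of signal fitted relative to DMSO.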

[11] = ATG_TGFb_CIS: Attagene CIS-FACTORIAL HepG2 Assay for human Transforming Growth Factor (TGF) (AID 2282967); conditions: HepG2 Attagene CIS TGFb reporter, mRNA transcription; actives raise or lower the signal
Summary of the method: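 Bidirectional fitting relative to DMSO gave the endpoint. Underlying data: reporter mRNA from HepG2 cells carrying transiently transfected cis-regulated reporter constructs, harvested 24 h after dosing and analyzed by RT-PCR and capillary electrophoresis.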

[12] = ATG_VDRE_CIS: Attagene CIS-FACTORIAL HepG2 Assay for human Vitamin D Receptor Element (VDRE) (AID 2282968); conditions: HepG2 VDRE cis-reporter transcription, actives raise or lower the signal
Summary of the method: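 Compounds were applied for 24 h to HepG2 cells transfected with promoter-regulated reporter units. Total RNA was reverse-transcribed, and reporter amplicons were fluorescently labelled and sized by capillary electrophoresis.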

[13] = target: Nuclear receptor subfamily 1 group I member 3 (Homo sapiens) (UniProt Q14994); experiment: ATG_CAR_TRANS: Attagene TRANS-FACTORIAL HepG2 Assay for human Constitutive Androstane Receptor (CAR) (AID 2282969; active = hit-call score of the fitted dose curve at least 0.9, where 1 is the maximum;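 note: activators raise reporter mRNA above DMSO so AC50 marks induction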); conditions: HepG2 Attagene TRANS-FACTORIAL CAR reporter
Summary of the method: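 Transiently transfected HepG2, multiplex TRANS reporters (CAR-Gal4 chimera driving GAL4-UAS reporter). 24 h dosing. Readout: reporter transcript by RT-PCR + capillary electrophoresis, fluorescence intensity; positive direction vs DMSO.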

[14] = target: X-box-binding protein 1 (Homo sapiens) (UniProt P17861); experiment: ATG_Xbp1_CIS: Attagene CIS-FACTORIAL HepG2 Assay for human X-box Binding Protein 1 (XBP1) (AID 2282972); conditions: HepG2 XBP1 cis-element reporter, Attagene multiplex; actives raise or lower the signal
Summary of the method: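 Reporter transcripts were quantified by RT-PCR with fluorescent primer extension and capillary electrophoresis after 24 h chemical exposure. Cells: transiently transfected HepG2 carrying cis-regulated reporter constructs; data fitted bidirectionally relative to DMSO.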

[15] = ATG_M_19_TRANS: Attagene TRANS-FACTORIAL HepG2 Assay for M19 Transcription Factor (Internal Marker) (AID 2282974; active = hit-call score of the fitted dose curve at least 0.9, where 1 is the maximum); conditions: HepG2 Attagene TRANS-FACTORIAL M19 internal marker reporter
Summary of the method: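 After transfection of HepG2 with GAL4-UAS-driven reporter constructs, cells are dosed for 24 h. Total RNA is reverse-transcribed, reporter sequences PCR-amplified and labelled, then HpaI-digested and sized by capillary electrophoresis.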

[16] = ATG_GAL4_TRANS: Attagene TRANS-FACTORIAL HepG2 Assay for GAL4 (Internal Marker) (AID 2282976; active = hit-call score of the fitted dose curve at least 0.9, where 1 is the maximum); conditions: HepG2 Attagene TRANS GAL4 internal marker reporter
Summary of the method: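 In transfected human HepG2 liver cells dosed 24 h, GAL4 reporter mRNA serves as a baseline marker. Detection by RT-PCR with fluorescent capillary electrophoresis, activity fitted upward relative to DMSO.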

[17] = ATG_PXRE_CIS: Attagene CIS-FACTORIAL HepG2 Assay for human Pregnane X Receptor Element (PXRE) (AID 2282957); conditions: HepG2 Attagene CIS-FACTORIAL PXRE reporter, mRNA; actives raise or lower the signal
Summary of the method: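 Reporter transcripts under endogenous PXR-responsive cis-regulation quantified from total RNA of transfected HepG2 cells 24 h post-dosing, via RT-PCR with fluorescent primer extension and capillary electrophoresis. Gain or loss of signal fitted against DMSO baseline.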

[18] = ATG_RORE_CIS: Attagene CIS-FACTORIAL HepG2 Assay for human RAR-related Orphan Receptor Element (RORE) (AID 2282959); conditions: HepG2 Attagene cis-factorial RORE reporter, mRNA; actives raise or lower the signal
Summary of the method: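 Multiplexed reporter assay measuring mRNA induction from a cis promoter element in transiently transfected HepG2 cells after 24 h treatment. Detection via RT-PCR and capillary electrophoresis fluorescence; DMSO serves as baseline.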

[19] = target: Estrogen receptor (Homo sapiens) (UniProt P03372); experiment: ATG_ERa_TRANS: Attagene TRANS-FACTORIAL HepG2 Assay for human Estrogen Receptor alpha (ERa) (AID 2282970; active = hit-call score of the fitted dose curve at least 0.9, where 1 is the maximum); conditions: HepG2 Attagene TRANS ERa GAL4 reporter, mRNA
Summary of the method: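 Reporter transcripts were measured 24 h after dosing by RT-PCR with fluorescent primer extension and capillary electrophoresis. The system is transiently transfected HepG2 expressing exogenous NR-Gal4 chimeras driving GAL4-UAS reporters; DMSO is the baseline.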

[20] = target: Steroid hormone receptor ERR1 (Homo sapiens) (UniProt P11474); experiment: ATG_ERRa_TRANS: Attagene TRANS-FACTORIAL HepG2 Assay for human Estrogen-Related Receptor alpha (ERRa) (AID 2282971; active = hit-call score of the fitted dose curve at least 0.9, where 1 is the maximum); conditions: HepG2 Attagene TRANS reporter, ERRa transactivation
Summary of the method: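 Reporter transcripts from ERRa-Gal4 chimera activity measured in transiently transfected human HepG2 cells 24 hours after dosing, using RT-PCR with 6-FAM primer extension, HpaI digestion and capillary electrophoresis; DMSO is baseline.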

Measured: AC50

Chain of Steroid hormone receptor ERR1 (Homo sapiens) (P11474 whole entry, looked up, the tested form may be a part): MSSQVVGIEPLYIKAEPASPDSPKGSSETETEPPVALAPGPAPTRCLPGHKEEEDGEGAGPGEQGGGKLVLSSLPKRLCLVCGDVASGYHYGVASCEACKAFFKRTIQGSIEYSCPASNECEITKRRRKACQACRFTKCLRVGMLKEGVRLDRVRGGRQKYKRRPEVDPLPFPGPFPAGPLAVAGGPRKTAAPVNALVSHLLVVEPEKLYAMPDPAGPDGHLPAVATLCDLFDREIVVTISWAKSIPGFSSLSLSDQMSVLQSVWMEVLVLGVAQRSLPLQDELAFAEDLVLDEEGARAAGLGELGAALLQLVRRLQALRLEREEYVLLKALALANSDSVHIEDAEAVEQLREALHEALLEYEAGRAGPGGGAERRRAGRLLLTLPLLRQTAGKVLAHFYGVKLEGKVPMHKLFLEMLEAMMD
Chain of X-box-binding protein 1 (Homo sapiens) (P17861 whole entry, looked up): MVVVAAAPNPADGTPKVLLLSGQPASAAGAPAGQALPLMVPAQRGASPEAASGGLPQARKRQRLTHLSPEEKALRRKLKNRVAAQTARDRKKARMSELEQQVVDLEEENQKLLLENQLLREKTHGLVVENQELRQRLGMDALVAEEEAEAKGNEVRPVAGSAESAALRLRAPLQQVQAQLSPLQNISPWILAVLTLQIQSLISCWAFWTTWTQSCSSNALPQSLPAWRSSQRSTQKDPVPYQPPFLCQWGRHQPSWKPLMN
Chain of Signal transducer and activator of transcription 3 (Homo sapiens) (P40763 whole entry, looked up, the tested form may be a part): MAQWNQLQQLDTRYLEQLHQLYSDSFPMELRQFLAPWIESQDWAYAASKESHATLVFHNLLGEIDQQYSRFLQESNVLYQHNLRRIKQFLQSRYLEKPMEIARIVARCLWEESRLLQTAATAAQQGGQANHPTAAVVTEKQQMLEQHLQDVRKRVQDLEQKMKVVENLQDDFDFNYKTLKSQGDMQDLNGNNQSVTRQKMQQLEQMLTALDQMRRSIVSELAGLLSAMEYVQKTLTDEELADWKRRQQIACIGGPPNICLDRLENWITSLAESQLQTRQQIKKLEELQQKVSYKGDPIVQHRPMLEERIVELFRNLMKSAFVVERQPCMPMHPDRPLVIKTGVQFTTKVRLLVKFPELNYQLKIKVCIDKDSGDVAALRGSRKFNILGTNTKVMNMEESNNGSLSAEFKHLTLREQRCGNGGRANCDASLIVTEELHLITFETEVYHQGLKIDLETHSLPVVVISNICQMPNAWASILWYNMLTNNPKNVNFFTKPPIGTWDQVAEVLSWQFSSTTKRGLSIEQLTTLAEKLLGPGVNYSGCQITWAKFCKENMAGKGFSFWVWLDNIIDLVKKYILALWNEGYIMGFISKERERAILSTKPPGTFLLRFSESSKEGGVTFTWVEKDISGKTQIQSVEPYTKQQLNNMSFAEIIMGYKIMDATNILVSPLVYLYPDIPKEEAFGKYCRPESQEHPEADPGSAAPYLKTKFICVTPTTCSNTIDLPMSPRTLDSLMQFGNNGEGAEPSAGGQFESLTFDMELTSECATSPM
Chain of Nuclear receptor subfamily 1 group I member 3 (Homo sapiens) (Q14994 whole entry, looked up, the tested form may be a part): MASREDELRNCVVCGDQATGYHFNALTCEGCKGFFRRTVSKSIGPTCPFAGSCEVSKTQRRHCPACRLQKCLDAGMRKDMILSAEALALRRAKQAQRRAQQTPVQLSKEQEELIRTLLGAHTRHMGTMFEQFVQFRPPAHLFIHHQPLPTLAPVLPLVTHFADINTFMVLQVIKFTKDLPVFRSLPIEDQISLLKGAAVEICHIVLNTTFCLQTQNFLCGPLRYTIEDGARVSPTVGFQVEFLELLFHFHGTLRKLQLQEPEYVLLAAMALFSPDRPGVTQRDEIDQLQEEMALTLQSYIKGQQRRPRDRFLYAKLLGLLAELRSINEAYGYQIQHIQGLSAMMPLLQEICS
Chain of Estrogen receptor (Homo sapiens) (P03372 whole entry, looked up, the tested form may be a part): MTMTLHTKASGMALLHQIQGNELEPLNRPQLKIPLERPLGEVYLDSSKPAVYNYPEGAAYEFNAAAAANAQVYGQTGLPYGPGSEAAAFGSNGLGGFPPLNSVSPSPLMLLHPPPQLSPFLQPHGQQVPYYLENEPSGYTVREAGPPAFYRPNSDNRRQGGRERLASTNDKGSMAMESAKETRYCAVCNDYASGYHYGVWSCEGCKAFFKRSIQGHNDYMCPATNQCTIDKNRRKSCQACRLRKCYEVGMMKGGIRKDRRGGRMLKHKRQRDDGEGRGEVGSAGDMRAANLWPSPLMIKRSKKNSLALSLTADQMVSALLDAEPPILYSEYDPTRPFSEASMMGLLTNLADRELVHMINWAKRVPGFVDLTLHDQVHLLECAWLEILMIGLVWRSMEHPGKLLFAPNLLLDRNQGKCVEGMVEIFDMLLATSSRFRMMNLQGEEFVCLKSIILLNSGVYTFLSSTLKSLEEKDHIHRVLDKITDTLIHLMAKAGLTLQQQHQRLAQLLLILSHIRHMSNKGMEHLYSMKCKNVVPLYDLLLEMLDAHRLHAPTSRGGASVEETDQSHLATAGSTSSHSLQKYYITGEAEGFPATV
Chain of Transcription factor Sp1 (Homo sapiens) (P08047 whole entry, looked up): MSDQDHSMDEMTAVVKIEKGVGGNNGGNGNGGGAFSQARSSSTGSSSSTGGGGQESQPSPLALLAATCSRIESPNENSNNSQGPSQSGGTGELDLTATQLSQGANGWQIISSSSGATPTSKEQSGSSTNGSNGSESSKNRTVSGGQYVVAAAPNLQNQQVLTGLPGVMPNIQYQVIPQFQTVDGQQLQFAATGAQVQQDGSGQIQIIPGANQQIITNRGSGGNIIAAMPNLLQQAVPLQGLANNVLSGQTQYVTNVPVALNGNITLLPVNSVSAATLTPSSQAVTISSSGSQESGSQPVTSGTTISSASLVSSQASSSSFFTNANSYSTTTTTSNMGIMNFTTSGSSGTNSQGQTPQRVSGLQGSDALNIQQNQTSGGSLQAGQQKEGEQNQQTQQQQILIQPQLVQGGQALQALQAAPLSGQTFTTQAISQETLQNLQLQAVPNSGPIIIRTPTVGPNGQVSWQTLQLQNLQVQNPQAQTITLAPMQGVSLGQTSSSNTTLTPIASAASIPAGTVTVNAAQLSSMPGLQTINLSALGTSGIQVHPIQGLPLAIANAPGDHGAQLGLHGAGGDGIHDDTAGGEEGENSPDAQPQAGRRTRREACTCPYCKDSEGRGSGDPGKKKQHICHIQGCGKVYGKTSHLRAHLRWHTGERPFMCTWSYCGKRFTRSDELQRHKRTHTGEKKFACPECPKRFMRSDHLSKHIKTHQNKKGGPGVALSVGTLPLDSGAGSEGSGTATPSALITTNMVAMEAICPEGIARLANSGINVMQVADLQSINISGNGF
Chain of Paired box protein Pax-6 (Homo sapiens) (P26367 whole entry, looked up): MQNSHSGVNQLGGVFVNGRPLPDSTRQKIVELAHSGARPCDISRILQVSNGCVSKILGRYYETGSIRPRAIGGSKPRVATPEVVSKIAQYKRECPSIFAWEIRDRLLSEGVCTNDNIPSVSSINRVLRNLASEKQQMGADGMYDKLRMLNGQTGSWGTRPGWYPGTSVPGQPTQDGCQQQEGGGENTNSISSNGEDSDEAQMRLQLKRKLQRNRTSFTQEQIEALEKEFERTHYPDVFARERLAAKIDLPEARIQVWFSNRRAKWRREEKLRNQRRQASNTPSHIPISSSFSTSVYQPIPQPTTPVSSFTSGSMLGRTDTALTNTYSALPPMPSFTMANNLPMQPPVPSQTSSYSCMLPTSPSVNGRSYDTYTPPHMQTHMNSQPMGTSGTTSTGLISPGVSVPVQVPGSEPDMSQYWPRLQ

N[C@@H](Cc1cc(I)c(Oc2ccc(O)c(I)c2)c(I)c1)C(=O)O
inactive: [1] | [2] | [3] | [4] | [5] | [6] | [7] | [8] | [9] | [10] | [11] | [12] | [13] | [14] | [15] | [16]
active: [1] 24.4 µM | [3] 13 µM and 22.3 µM | [9] 41.6 µM and 24.3 µM

C[C@]12C[C@H](O)[C@H]3[C@@H](CCC4=CC(=O)CC[C@@]43C)[C@@H]1CC[C@@H]2C(=O)CO
active: [17] 32.7 µM [middle of 4 runs] | [19] 100 µM and 49.6 µM
inactive: [1] | [3] | [18] | [4] | [5] | [6] | [7] | [8] | [9] | [10] | [11] | [19] | [14] | [15]

CCC(C)OC(=O)N1CCCCC1CCO (configuration not stated)
inactive: [1] | [3] | [4] | [5] | [6] | [7] | [8] | [9] | [10] | [11] | [12] | [13] | [14] | [15]
active: [17] 20.7 µM and 15 µM | [12] 46.5 µM

c1ccc2[nH]c(-c3cscn3)nc2c1
inactive: [1] | [2] | [17] | [3] | [4] | [5] | [6] | [7] | [8] | [9] | [10] | [11] | [12] | [19] | [14] | [15] | [16]
active: [17] 10 µM

c1ccc(Nc2ccccc2)cc1
active: [17] 64 µM and 37.5 µM | [3] 20.6 µM | [12] 100 µM
inactive: [1] | [2] | [3] | [18] | [4] | [5] | [6] | [7] | [8] | [9] | [10] | [11] | [12] | [13] | [20] | [14]

COC(=O)c1cccc(C)c1S(=O)(=O)NC(=O)Nc1nc(OCC(F)(F)F)nc(N(C)C)n1
active: [17] 34.5 µM
not listed: [16]
inactive: all other assays above
